Sampled rows, rich in hits. Any-hit rate of the full collection: about 0.62%.
ASM inhibitor: Inhibitors of Secretory Acid Sphingomyelinase (S-ASM): qHTS | Sphingomyelin phosphodiesterase (Homo sapiens), P17405 | placental ASM, HMU-PC fluorogenic substrate, 60 min | Potency, µM (titrated, usually from 57.5 µM), inactives show top-dose activity change, negative = inhibition, actives largely listed as inhibitors | 340,000 compounds, 0.006% hits | AID 504937, 2011; active = well fitted inhibition curve with a large enough effect; inconclusive = small, poorly fitted or top-dose-only effect; inactive = no such curve, though single readings can be large or run the other way
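Human placenta-derived ASM preincubated with compound 10 min at room temperature, then reacted with 9 uM (final) fluorogenic HMU-PC substrate for 60 min at 37 C. Stop solution raises pH to 10; fluorescence read at Ex 386/Em 447 nm.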
Chronic BCR inh: qHTS Assay to Find Inhibitors of Chronic Active B-Cell Receptor Signaling | Potency, µM (series often up to 46.1 µM), inactives show at the top dose activity change, negative = inhibition, hits mostly inhibitors | 340,000 compounds, 0.05% hits | ABC-DLBCL IkBa-CBG/CBR reporter, luminescence ratio, 4 h; active = well fitted inhibition curve with a large enough effect in the signal ratio, with a control signal flat, not every such curve was filed as active; inconclusive = small, poorly fitted or top-dose-only effect, or effect the other way, or a change in a side signal; the % refers to the signal ratio;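 note: plate controls were basal doxycycline-induced cells for no effect and cells given 10 µM MG132 for full effect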
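Doxycycline induced both beetle luciferases in TMD8 lymphoma cells; IKK-driven degradation limits the IkappaBalpha-fused green signal, while red luminescence normalises for cell number and nonspecific effects. Compounds tested up to 46 uM, 4 hrs.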
MBNL1 CUG block: qHTS Assay for Inhibitors of MBNL1-poly(CUG) RNA binding. Muscleblind-like protein 1 (Homo sapiens), Q9NR56. TR-FRET MBNL1-His/biotin-(CUG)12 binding, 665/545 ratio. Potency, µM (titrated, usually from 57.5 µM), without a hit: at the highest dose activity change, negative = inhibition, hits mostly inhibitors. 280,000 compounds, 0.036% hits. AID 2675, 2010; active = well fitted inhibition curve with a large enough effect in the signal ratio, with a control signal flat, not every such curve was filed as active; inconclusive = small, poorly fitted or top-dose-only effect, or effect the other way, or a change in a side signal; inactive = no such curve, though single readings can be large or run the other way; the % refers to the signal ratio; note: % is set by controls: 0 for no effect and ±100 for the full control effect
Target sequence (Q9NR56 whole entry, looked up): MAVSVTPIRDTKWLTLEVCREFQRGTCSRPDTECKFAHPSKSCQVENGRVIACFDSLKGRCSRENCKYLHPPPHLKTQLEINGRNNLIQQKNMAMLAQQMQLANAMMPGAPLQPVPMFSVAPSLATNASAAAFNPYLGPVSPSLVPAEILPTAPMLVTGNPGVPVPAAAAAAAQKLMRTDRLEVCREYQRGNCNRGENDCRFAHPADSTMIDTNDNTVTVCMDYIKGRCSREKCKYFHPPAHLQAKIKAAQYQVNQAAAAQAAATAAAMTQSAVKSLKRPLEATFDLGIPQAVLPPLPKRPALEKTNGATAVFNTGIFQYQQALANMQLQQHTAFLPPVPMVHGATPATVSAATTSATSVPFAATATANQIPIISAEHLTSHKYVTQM
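Compounds (final 92 nM to 58 uM) are added to His-tagged MBNL1 and biotin-(CUG)12, then terbium anti-His antibody and streptavidin-XL665 (5 nM final). After 60 min at room temperature, the 665/545 nm ratio is read.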
gsp antag: qHTS for Antagonists of gsp, the Etiologic Mutation Responsible for Fibrous Dysplasia/McCune-Albright Syndrome: qHTS; gsp-mutant cells, cAMP HTRF, 30 min; Potency, µM (doses to about 76.9 µM), without a hit: at the highest dose activity change, negative = inhibition, usual class: inhibitors; AID 624288, 2012; 340,000 compounds, 0.4% hits; calls by dose curve; cell line not stated here;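 note: intracellular cAMP measured with PDE inhibitor Ro 20-1724 present during compound exposure; % is set by controls: 0 for no effect and ±100 for the full control effect; nearly all actives have a fitted effect of over 65% in size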
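Measurement of cellular cAMP by homogeneous time-resolved fluorescence following a 30 min compound exposure at 37C. The PDE inhibitor […] was present throughout; the assay buffer was DPBS with 0.05% BSA and 0.005% Tween 20.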
gsp ag: qHTS for Agonist of gsp, the Etiologic Mutation Responsible for Fibrous Dysplasia/McCune-Albright Syndrome: qHTS; gsp mutant cells, cAMP HTRF, 30 min; 340,000 compounds, 0.13% hits; Potency, µM (top dose mostly 76.9 µM), inactives show at the highest dose activation (cAMP increase), most hits filed as activators; AID 624287, 2012; active = well fitted activation curve with a large enough effect; inconclusive = small, poorly fitted or top-dose-only effect, or another doubt; inactive = no such curve, though single readings can be large or run the other way; cell line not stated here;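 note: phosphodiesterase inhibitor Ro 20-1724 added with compounds to block cAMP breakdown; nearly all actives have a fitted effect of over 60% in size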
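Cells stably selected in G418 were plated at 2000/well, grown 16-24 hr, then given compounds in DMSO with the PDE inhibitor […] (300 uM solution added) for 30 min at 37C; cAMP was read by HTRF.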
Starred values were filed as active, the others as inactive; ? = inconclusive; / = not tested or not shown; [ ] = remark or other dose. Potency is the fitted concentration of half-maximal effect.

SMILES	ASM inhibitor	Chronic BCR inh	MBNL1 CUG block	gsp antag	gsp ag
Cc1cc(C(=O)OCC(=O)c2ccc(Br)s2)c(C)o1	/	4%	33%	/	/
CSc1nc2ccccc2n1Cc1c(Cl)cccc1Cl	-8%	-8%	-1%	40µM*	-6%
Cc1nn(-c2ccccc2)c(C)c1NC(=O)COc1ccccc1C#N	/	/	/	/	-82%
CN(CCc1ccccc1)C(=O)c1cccc(NC(=O)Cc2cccc([N+](=O)[O-])c2)c1	-1%	0%	/	-22%	/
CN1/C(=C\C(=O)COc2ccc3c(c2)OCO3)C(C)(C)c2ccccc21	62%	-5%	16%	40µM*	-4%
O=C1c2ccccc2C(=O)N1CCCCc1cn(C[C@H]2CC[C@@H]([C@@H]3CC[C@H](Cn4cc(CCCCN5C(=O)c6ccccc6C5=O)nn4)O3)O2)nn1	-1%	-7%	/	32µM*	/
Cc1cccc(C(=O)OCC(=O)Nc2ccc3c(c2)OCCO3)c1O	2%	-1%	/	-1%	?
CCc1c(C(=O)O)[nH]c2ccc(Br)cc12	-2%	3%	-11%	11%	4µM*
COC(=O)c1sc(NC(=O)C2CCCCC2C(=O)O)c(C(=O)OC)c1C (stereo not given)	-3%	0%	34%	9%	14µM*
CN1CCN(CCCNC(=S)Nc2ccc(F)c(Cl)c2)CC1	-2%	-7%	0%	9%	-12%[15.4 µM]
CCOc1ccc(C2NC(=O)CCC2[N+](=O)[O-])cc1 (stereo not given)	0%	1%	-4%	0%	6%[15.4 µM]
CCOc1ccc(-c2c(C(=O)N/N=C/c3c[nH]c4ccccc34)nnn2-c2nonc2N)cc1	0%	9%	4%	25µM*	?
COc1ccc(CCN2C(=O)CSC2=Nc2ccc(C(C)C)cc2)cc1OC	-14%	?	-1%	28µM*	-8%[15.4 µM]
COc1ccc2c(c1)[nH]c1c(N3CCN(Cc4ccc5c(c4)OCO5)CC3)ncnc12	-4%	?	-17%	40µM*	-68%
O=C(O)c1cccc(NC2=C(Cl)C(=O)c3ccccc3C2=O)c1	-4%	?	?	50µM*	?
COc1ccc(N=C2S/C(=C\c3ccc(OC(C)C(=O)O)c(OC)c3)C(=O)N2CCc2c[nH]c3ccccc23)cc1 (stereo not given)	-26%	27%	5%	35µM*	-25%
Cc1ccc(NC(=O)c2ncn(CCCNCC3CCCO3)n2)cc1C (stereo not given)	-3%	/	/	9%	/
COc1ccc(Cn2c(=O)c3[nH]cnc3n(-c3ccccc3C)c2=O)cc1	2%	16µM*	/	27%	-9%[15.4 µM]
CC(=O)OCCN1c2ccccc2Sc2cnccc21	/	/	/	/	-2%
COc1ccc(-c2nn(C)c3sc(C(=O)NCc4ccco4)cc23)cc1OC	7%	-22%	10%	29%	13µM*
CC(OC(=O)CN(C)S(=O)(=O)c1ccc(Cl)cc1)C(=O)Nc1cccc(Cl)c1 (stereo not given)	-8%	2%	-2%	40µM*	8%
CN(CCCNC(=O)CSc1cc(=O)n(C)c2cc(Cl)ccc12)Cc1ccccc1	-1%	?	8%	0%	18µM*
CCOC(=O)C1=C(C)N=c2s/c(=C/c3ccc(OCC(=O)O)c(OC)c3)c(=O)n2C1c1ccc(Cl)cc1 (stereo not given)	-22%	/	/	35µM*	19%[15.4 µM]
CC1CCN(CCCNC(=O)c2ccc(CS(=O)(=O)Cc3ccccc3F)o2)CC1	4%	0%	-6%	9%	-12%
CN(c1ccccc1)S(=O)(=O)c1cccc(NC(=O)c2cc(=O)c3ccccc3o2)c1	-14%	1%	?	40µM*	16%
SMILES	ASM inhibitor	Chronic BCR inh	MBNL1 CUG block	gsp antag	gsp ag
CN(CC(=O)Nc1ccc(F)cc1)C(=O)COC(=O)c1cccc(N(C)C)c1	30%	-4%	/	-4%	25µM*
CCn1c(SCC(=O)Nc2ccc(F)cc2)nnc1C1CC1	1%	3%	2%	5%	9%
Oc1ccccc1/C=N/Nc1nccnc1Cl	-6%	?	17%	-7%	16%
O=C(Cc1ccc(-n2c(=O)c3ccccc3n(Cc3ccccc3F)c2=O)cc1)NCC1CCCO1 (stereo not given)	5%	?	/	4%	-13%
COc1ccccc1CC1S/C(=N/N=C/c2ccco2)NC1=O (stereo not given)	-1%	-12%	2%	28µM*	-28%
CCn1c(SCC(=O)c2[nH]c(C)c(C(C)=O)c2C)nnc1-c1ccccc1	-2%	-1%	-1%	20µM*	-3%
Cc1ccc(C)c(OCC(=O)N2CCN(c3ncccn3)CC2)c1	-1%	0%	/	-11%	-2%
Cc1cccnc1CN1CCN(C(=O)c2cc(COc3ccc4ncccc4c3)on2)CC1	-3%	-13%	6%	32µM*	0%[15.4 µM]
CC1(C)S[C@@H]2[C@H](NC(=O)[C@H](N)c3ccccc3)C(=O)N2[C@H]1C(=O)OC1OC(=O)c2ccccc21 (stereo not given in full)	4%	2%	/	-6%	/
O=C(Nc1ccccc1)Nc1cc(OCC(F)(F)F)cc(OCC(F)(F)F)c1	-25%	?	-12%	32µM*	-3%[15.4 µM]
COc1ccc(-n2cnc3ccccc3c2=O)c([N+](=O)[O-])c1	0%	1%	?	-2%	?
Cc1ccsc1C(=O)Nc1cccc(-n2cnnn2)c1	-1%	?	-1%	3%	5%
Nc1c(C(=O)O)sc2nc(-c3ccccc3)c3c(c12)CCCC3	6%	13%	4%	-4%	?
CCN1C(=O)[C@H]2[C@@H](c3ccc(-c4ccc(C(C)=O)cc4)c(OC)c3)N[C@@](Cc3ccccc3)(C(=O)OC)[C@H]2C1=O	0%	-2%	/	-20%	-4%
COc1cccc(N2CC(C(=O)Nc3c(C(N)=O)oc4ccccc34)CC2=O)c1 (stereo not given)	-4%	10%	/	3%	?
Cc1noc(C)c1C(=O)N1CCCC(C(=O)c2ccc(Cl)cc2)C1 (stereo not given)	-2%	7%	2%	14%	-25%[15.4 µM]
COc1ccc(NC(=O)/C(C#N)=C\c2ccc(-c3cc(C(=O)O)ccc3C)o2)cc1	-4%	-3%	0%	45µM*	-24%
COc1ccc(-c2cc(=O)[nH]c(=S)[nH]2)cc1	4%	0%	6%	0%	10µM*
Fc1cccc(F)c1[B-](F)(F)F	8%	/	/	21%	/
CCCCn1c(SCc2ccccc2C#N)nc2c(sc3ccccc32)c1=O	/	8%	/	/	/

Screening data (PubChem BioAssay)
